According to PubChem BioAssay (Tox21):
“And” between values parts separate entries of the source, which are not always exact repeats. Equal values may be shown once. Records with an inconclusive call do not appear. The source made the active and inactive calls. Unless noted, calls come from the whole dose curve; as a rule, active = well fitted curve in the direction sought with a large enough effect in the repeat runs; inconclusive = weak or mixed curves; inactive = no such curve, though single readings can be large; an effect the other way counts as inactive or inconclusive.

Columns and labels:
[1] = qHTS assay to identify small molecule antagonists of the peroxisome proliferator-activated receptor delta (PPARd) signaling pathway - cell viability counter screen (AID 743213); note: potency is the fitted concentration of half-maximal effect; nearly all actives have a fitted effect of over 50% in size
Summary of the method: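 PPARd-bla HEK293H cells were treated with compounds plus agonist L165041 (300 nM final) for 17 h at 37 C. Viability was then read in the same wells by CellTiter-Glo luminescence after 30 min at room temperature.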

[2] = qHTS assay to identify small molecule agonists of the farnesoid-X-receptor (FXR) signaling pathway - cell viability counter screen (AID 743218); note: nearly all actives have a fitted effect of over 45% in size; note: potency is the fitted concentration of half-maximal effect
Summary of the method: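 Parallel cytotoxicity test: compound-treated (16 h, 37 C) HEK 293T FXR-bla reporter cells were lysed with CellTiter-Glo and luminescence recorded.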

[3] = qHTS assay to identify small molecule antagonists of the farnesoid-X-receptor (FXR) signaling pathway - cell viability counter screen (AID 743221; active = well fitted cell-killing curve with a large enough effect in the repeat runs, not every such curve was filed as active; note: nearly all actives have a fitted effect of over 50% in size; note: potency is the fitted concentration of half-maximal effect)
Summary of the method: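 Multiplexed counter screen: viability of FXR-bla HEK 293T cells under agonist stimulation by chenodeoxycholic acid (50 uM, final) and test compound for 16 h at 37 C, measured by CellTiter-Glo luminescence in the reporter wells.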

[4] = target: Vitamin D3 receptor (Homo sapiens) (UniProt P11473); assay: qHTS assay to identify small molecule agonists of the vitamin D receptor (VDR) signaling pathway (AID 743222; calls by dose curve; note: potency is the fitted concentration of half-maximal effect)
Summary of the method: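 In VDR-bla cells, compound-induced beta-lactamase expression is quantified by FRET substrate fluorescence. Treatment lasts 16 h at 37C; substrate develops 2 h at room temperature.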

[5] = qHTS assay to identify small molecule agonists of the vitamin D receptor (VDR) signaling pathway - cell viability counter screen (AID 743224); note: potency is the fitted concentration of half-maximal effect; nearly all actives have a fitted effect of over 50% in size
Summary of the method: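 Plated VDR-bla cells (4 h, 37C) received compound, incubated 16 h, then LiveBLAzer substrate 2 h RT; CellTiter-Glo added afterwards, luminescence read at 30 min.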

[6] = qHTS assay to identify small molecule antagonists of the vitamin D receptor (VDR) signaling pathway - cell viability counter screen (AID 743225); note: potency is the fitted concentration of half-maximal effect; nearly all actives have a fitted effect of over 50% in size
Summary of the method: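 HEK293T VDR-bla; cpd + 1a,25-(OH)2D3 3 nM final, 16 h 37C/5% CO2; B/G FRET substrate 2 h RT; then CellTiter-Glo 30 min RT, luminescence.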

[7] = target: Vitamin D3 receptor (Homo sapiens) (UniProt P11473); assay: qHTS assay to identify small molecule antagonists of the vitamin D receptor (VDR) signaling pathway (AID 743223; active = well fitted inhibition curve with a large enough effect in the signal ratio in the repeat runs, not every such curve was filed as active; the % refers to the signal ratio; note: potency is the fitted concentration of half-maximal effect)
Summary of the method: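 Cells carrying a VDR-driven beta-lactamase reporter (VDR-bla) were co-treated with compound and 3 nM final 1alpha,25-dihydroxyvitamin D3 for 16 h at 37C; reporter activity was measured as FRET substrate fluorescence after 2 h at room temperature.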

[8] = target: Peroxisome proliferator-activated receptor delta (Homo sapiens) (UniProt Q03181); assay: qHTS assay to identify small molecule antagonists of the peroxisome proliferator-activated receptor delta (PPARd) signaling pathway (AID 743215; active = well fitted inhibition curve with a large enough effect in the signal ratio in the repeat runs, not every such curve was filed as active; the % refers to the signal ratio;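 note: cells stimulated with agonist L165041 at 300 nM final during compound exposure; series mostly up to about 62 µM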)
Summary of the method: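 HEK293H UAS-bla, PPARd; agonist L165041 300 nM final with cpd in DMSO; 37 C 17 h; FRET substrate, RT 2 h; fluorescence intensity.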

Measured: Potency

Sequence of Vitamin D3 receptor (Homo sapiens) (P11473 whole entry, looked up): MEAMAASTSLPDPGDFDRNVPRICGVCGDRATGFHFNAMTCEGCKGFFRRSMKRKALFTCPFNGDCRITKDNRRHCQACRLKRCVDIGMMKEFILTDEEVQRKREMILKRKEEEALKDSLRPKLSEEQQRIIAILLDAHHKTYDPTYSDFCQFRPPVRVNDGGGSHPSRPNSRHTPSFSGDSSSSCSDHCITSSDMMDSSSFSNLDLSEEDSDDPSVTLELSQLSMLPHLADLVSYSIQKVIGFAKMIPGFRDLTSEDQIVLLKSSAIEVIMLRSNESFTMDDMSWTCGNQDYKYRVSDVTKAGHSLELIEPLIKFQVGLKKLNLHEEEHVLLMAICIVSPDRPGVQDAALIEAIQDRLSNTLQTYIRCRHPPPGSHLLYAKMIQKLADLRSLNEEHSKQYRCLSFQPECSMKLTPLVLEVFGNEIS
Sequence of Peroxisome proliferator-activated receptor delta (Homo sapiens) (Q03181 whole entry, looked up): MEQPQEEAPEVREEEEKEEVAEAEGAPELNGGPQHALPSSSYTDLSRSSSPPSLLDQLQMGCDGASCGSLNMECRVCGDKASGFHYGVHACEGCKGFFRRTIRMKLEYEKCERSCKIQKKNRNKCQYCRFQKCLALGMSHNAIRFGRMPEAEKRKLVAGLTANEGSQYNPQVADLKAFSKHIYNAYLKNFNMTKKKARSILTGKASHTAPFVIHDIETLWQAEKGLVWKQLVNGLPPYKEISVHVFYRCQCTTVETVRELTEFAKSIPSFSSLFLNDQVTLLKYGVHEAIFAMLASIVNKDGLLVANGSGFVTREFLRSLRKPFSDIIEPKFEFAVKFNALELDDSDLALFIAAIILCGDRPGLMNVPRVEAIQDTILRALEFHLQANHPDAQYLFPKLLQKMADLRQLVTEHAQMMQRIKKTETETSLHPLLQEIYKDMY

CCCOCC(=Nc1ccc(Cl)cc1C(F)(F)F)n1ccnc1
active: [1] 21.9 µM | [2] 17.4 µM | [3] 21.9 µM | [4] 34.6 µM | [5] 7.76 µM | [6] 12.3 µM

CC1(C)CN=C(NN=C(/C=C/c2ccc(C(F)(F)F)cc2)/C=C/c2ccc(C(F)(F)F)cc2)NC1
active: [1] 6.92 µM | [2] 11 µM | [3] 15.5 µM | [7] 13.8 µM | [5] 6.92 µM

O=C(Nc1ccc2[nH]ccc2c1)c1cc2cc(F)ccc2n1Cc1cccc(F)c1
inactive: [4]
active: [1] 43.6 µM | [2] 49 µM | [7] 43.6 µM | [5] 43.6 µM | [6] 43.6 µM

Oc1c(Cl)c(Cl)cc(Cl)c1Cl
inactive: [8]

O=c1[nH]c2ccccc2n1C1CCN(CCCC(c2ccc(F)cc2)c2ccc(F)cc2)CC1
active: [1] 21.9 µM and 29.8 µM | [2] 21.9 µM | [5] 21.9 µM

C=CC(=O)OCC(COC(=O)C=C)(COC(=O)C=C)COC(=O)C=C
active: [1] 12.3 µM | [2] 7.76 µM | [3] 21.9 µM | [5] 7.76 µM | [6] 6.92 µM

N#CSCSC#N
inactive: [2] | [4]
active: [1] 44.6 µM and 48.5 µM | [5] 15.8 µM and 17.2 µM

S=C(SSC(=S)N1CCCCC1)N1CCCCC1
active: [1] 0.168 µM | [3] 0.211 µM | [5] 0.168 µM

O=C(O)c1cc[c]([Hg][Cl])cc1
inactive: [8] | [3] | [4]
active: [2] 27.5 µM | [5] 24.5 µM | [6] 21.9 µM

CC[C@H](C)[C@H]1O[C@]2(C=C[C@@H]1C)C[C@@H]1C[C@@H](C/C=C(\C)[C@@H](O[C@H]3C[C@H](OC)[C@@H](O[C@H]4C[C@H](OC)[C@@H](O)[C@H](C)O4)[C@H](C)O3)[C@@H](C)/C=C/C=C3\CO[C@@H]4[C@H](O)C(C)=C[C@@H](C(=O)O1)[C@]34O)O2
active: [1] 9.15 µM | [2] 12.9 µM | [3] 12.9 µM | [5] 7.27 µM | [6] 11.5 µM
